From PubChem BioAssay
Compounds with a hit are over-represented: about 19% of the library has one in this group of screens.
HT1080 IDH1KD tx = kills HT-1080 cells with IDH1 knockdown | AID 686971 | Potency, µM (doses to about 46.1 µM), without a hit: at the highest dose activity, negative = toxicity, actives largely listed as cytotoxic | 360,000 tested, 2% active | HT-1080 IDH1 knockdown viability, ATP luminescence, 48 h;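 note: potency is the fitted concentration of half-maximal effect; 0% = DMSO wells and -100% = cell-free medium wells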
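After a 2 h attachment period, IDH1KD HT-1080 cells took pin-transferred compound for 48 h at 37 °C; ATP-based luminescence after 10 min room-temperature reagent incubation reported viability.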
DT40 TDP1 no CPT = qHTS for Inhibitors of human tyrosyl-DNA phosphodiesterase 1 (TDP1): qHTS in cells in absence of CPT | DT40 Tdp1-/- hTDP1 cells, no CPT, ATP luminescence, 48 h | 420,000 tested, 15% active | AID 686978, 2013 | Potency, µM (highest dose often 46.2 µM), for the others: top-dose activity change, negative = growth inhibition, actives largely listed as inhibitors; note: potency is the fitted concentration of half-maximal effect; nearly all actives have a fitted effect of over 55% in size
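DT40 Tdp1-/-;hTDP1 cells, no CPT (DMSO vehicle only), 400 cells/well; compounds pin-transferred; ≥48 hr, 37 °C; CellTiter-Glo 30 min RT dark, luminescence read.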
IL-1B inflam inh = inflammasome signaling inhibition, IL-1 beta readout | 360,000 tested, 4.7% active | AID 743279 | activity change, % at 57.5 µM | THP-1 LPS/ATP IL-1B secretion, AlphaLISA, 16 h; stronger effect = lower value; in the data active = activity change below about -50%; inconclusive = mostly about -30% to -49%
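THP-1 cells pretreated 1 hr with compounds (up to 57.5 uM final), then stimulated with LPS (250 ng/mL final) plus ATP (1.25 mM final); secreted IL-1B measured by AlphaLISA after 16 hr, decreased signal indicating inhibition.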
DT40 TDP1 CPT = DT40-hTDP1 cell growth loss with CPT | Potency, µM (highest dose often 46.2 µM), for inactives: at the highest dose activity change, negative = growth inhibition, actives largely listed as inhibitors | 420,000 tested, 12% active | chicken DT40 Tdp1-/-;hTDP1 cells + 20 nM CPT, ATP luminescence, 48 h | AID 686979; note: potency is the fitted concentration of half-maximal effect; nearly all actives have a fitted effect of over 55% in size
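Cell growth measured by CellTiter-Glo luminescence after a minimum 48 h, 37 C compound exposure with 20 nM CPT in Tdp1-knockout DT40 cells stably expressing hTDP1, seeded 400/well; qHTS titration format.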
HT1080-NT tox = kills 2HG-producing HT-1080-NT fibrosarcoma cells; 360,000 tested, 1.6% active; HT-1080-NT fibrosarcoma viability, CellTiter-Glo ATP luminescence, 48 h; Potency, µM (titrated, usually from 46.1 µM), for the others: at the top dose activity, negative = less viability, hits mostly cytotoxic;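 note: NT is the 2HG producing partner of a matched IDH1 knockdown line; potency is the fitted concentration of half-maximal effect; 0% = DMSO-treated cells and -100% = media-only wells without cells; nearly all actives have a fitted effect of over 55% in size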
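Read-out is CellTiter-Glo luminescence after 10 minutes at room temperature, following 48 hours' compound treatment of HT-1080-NT cells (750 cells/well, RPMI, 5% FBS, 37 degrees C).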
* marks the source's active call; other numbers are inactive results; ? = inconclusive; . = not tested or not shown; [ ] = dose if it differs, or a comment. Unless noted, calls come from the whole dose curve; as a rule, active = well fitted curve in the direction sought with a large enough effect; inconclusive = small, poorly fitted or top-dose-only effect, or another doubt; inactive = no such curve, though single readings can be large; an effect the other way counts as inactive or inconclusive. Unless noted, % is set by controls: 0 for no effect and ±100 for the full control effect.

SMILES	HT1080 IDH1KD tx	DT40 TDP1 no CPT	IL-1B inflam inh	DT40 TDP1 CPT	HT1080-NT tox
CCCc1cnc(Nc2nc(C(N)Cc3ccc(OC)cc3)cs2)nc1 (stereo unspecified)	?	?	?	?	21µM*
Cc1ccc(C(=O)C(C)Oc2cccc(NC(=O)c3ccco3)c2)cc1 (stereo unspecified)	0%	26µM*	-17	?	-1%
CN(/N=C/c1cccc(Br)c1)C1=NS(=O)(=O)c2ccccc21	25%	23µM*	?	?	19%
Cc1nc2cnc(N3CCN(C)CC3)nc2n(-c2ccccc2)c1=O	.	-15%	.	10%	.
N#Cc1ccc(/C=N/NC(=O)CCc2ccc(S(=O)(=O)N3CCOCC3)cc2)cc1	-2%	?	0	-27%	-2%
O=C(NC1CCCCC1)C(c1ccccc1)N1CCc2ccccc21 (stereo unspecified)	0%	21µM*	-11	26µM*	-7%
CN(c1ccc(C(=O)N2CCCCCC2)cc1)S(=O)(=O)c1ccccc1	-1%	8.2µM*	14	13µM*	2%
COc1ccc(CCNc2ccc(C(CC(N)=O)NC(=O)Cc3cccc4ccccc34)cc2[N+](=O)[O-])cc1 (stereo unspecified)	1%	?	-3	23µM*	0%
O=C(COc1ccccc1C(=O)O)Nc1nc2ccc([N+](=O)[O-])cc2s1	-1%	-23%	-26	?	-8%
COc1cccc(NC(=S)/C(=C(\[O-])c2ccc(C)c([N+](=O)[O-])c2)[n+]2ccccc2)c1	-6%	-25%	-15	-23%	-6%
CN1CCN(NC(=O)NC2CCCCC2)CC1	18%	0%	-10	-6%	10%
O=C(Nc1ccccc1)O[C@@H]1C[C@H]2CCCC(=O)N3CC[C@@H](C1)[C@@H]23	5%	-12%	-13	?	0%
Cc1ccc(S(=O)(=O)N2CCN(C(=O)COC(=O)/C=C/c3ccc([N+](=O)[O-])cc3)CC2)c(C)c1	6%	1%	7	-20%	5%
Cc1nc(C)c(CCNC(=O)c2ccccc2)s1	-2%	-26%	14	-4%	7%
COc1cc(NC(=O)c2cc(-c3ccccc3Cl)on2)cc(OC)c1OC	?	2.9µM*	-81*	2.9µM*	?
Cc1cccc(C)c1NC(=O)COC(=O)/C=C/c1ccc(S(=O)(=O)N2CCOCC2)cc1	1%	-5%	0	-5%	0%
CCOC(=O)c1cccc(NC(=O)CSc2nnc(-c3cccnc3)n2C)c1	9%	-10%	10	-9%	10%
CC(C)COc1ccc(C(=O)Nc2ccc(NC(=O)c3ccco3)c(Cl)c2)cc1	15µM*	-25%	-6	?	?
Cc1ccc(-c2nnc(-c3cccc4ccccc34)o2)cc1	-8%	21µM*	-3	16µM*	-4%
COc1ccccc1NC(=O)Nc1nc(CC(=O)NCc2ccccn2)cs1	-7%	26µM*	15	?	-11%
N#Cc1cc2nc(O)c(O)nc2cc1[N+](=O)[O-]	-1%	3%	3	2%	-1%
COc1ccccc1Oc1c(NS(=O)(=O)c2ccc(C(C)(C)C)cc2)nc(-c2ncccn2)nc1OCCO	.	-23%	.	?	.
Cn1c(C(=O)N2CCC(C(N)=O)CC2)cc2cc(Cl)ccc21	0%	16%	14	29%	-2%
COc1ccc(CN2C(=O)CN(S(C)(=O)=O)CC2(C)C(=O)NC(C)C)cc1OC (stereo unspecified)	10%	16%	-13	16%	-2%
Cc1nnc2n(Cc3ccccc3)c(=O)c3c4c(sc3n12)COC(C)(C)C4	-2%	?	-7	-12%	-2%
SMILES	HT1080 IDH1KD tx	DT40 TDP1 no CPT	IL-1B inflam inh	DT40 TDP1 CPT	HT1080-NT tox
O=C(NCCN1CCC(n2c(=O)[nH]c3ccccc32)CC1)c1ccc(F)c(F)c1	1%	-35%	.	0.33µM*	-22%
O=C(Nc1cccc(-c2cnc3ccccc3n2)c1)c1cccc(NC(=O)c2ccco2)c1	?	15µM*	60	6.5µM*	?
O=C(Nc1cccc(S(=O)(=O)N2CCOCC2)c1)c1ccc(=O)[nH]c1	1%	29%	20	0%	0%
O=C(Nc1ccc2c(c1)OCO2)c1cc(-c2cccnc2)nc2ccccc12	-8%	?	-13	-17%	-25%
CCOC(=O)C(C(C)C)C(N)Cc1ccc(F)cc1 (stereo unspecified)	-4%	?	-9	-16%	0%
CCc1cc(-c2cnnn2CCc2c[nH]c3ccccc23)ccc1-c1cn(CC(C)C)nn1	-23%	?	-11	?	?
COc1ccc(Cc2nc3ccc(C(=O)N4CCCC4)cc3o2)cc1OC	-9%	21µM*	0	?	2%
COc1ccccc1NS(=O)(=O)c1cc(NC(=O)c2cccs2)ccc1N1CCCC1	1%	9.2µM*	0	5.8µM*	4%
CCn1c2c(c(=O)n3ncc(C(=O)Nc4cc(Cl)ccc4C)c13)CN(Cc1ccc(OC)cc1)CC2	.	21µM*	.	?	.
Nc1ccc(Cn2ccc3c4c(N)nc(N)nc4ccc32)cc1	0.033µM*	0.13µM*	-99*	?	0.52µM*
C=CCn1c(=O)[nH]c2cc(C(=O)N3CCN(c4cccc(Cl)c4)CC3)ccc2c1=O	-1%	7.3µM*	-3	9.2µM*	-1%
COc1ccc(-c2cn(Cc3ccc(C(=O)c4ccccc4)cc3)nn2)cc1	?	7.3µM*	20	2.1µM*	?
CCc1ccccc1N(C)S(=O)(=O)c1ccc2[nH]cc(C(=O)N3CCc4ccccc43)c(=O)c2c1	?	18µM*	-9	?	?
COC(=O)c1ccc(NC(=O)CC2C(=O)N(c3cccc(OC)c3)C(=O)N2C(C)C)cc1 (stereo unspecified)	.	-21%	.	-29%	.
N=c1c(S(=O)(=O)c2ccccc2)cc2c(=O)n3ccccc3nc2n1Cc1ccco1	-19%	21µM*	-79*	?	-23%
O=C(Nc1cnn(C23CC4CC(CC(C4)C2)C3)c1)c1cc(-c2ccccc2)on1	?	21µM*	-16	23µM*	5%
CCOC(=O)C1=CCC(c2cccc(Cl)c2)N(S(=O)(=O)c2ccc(C)cc2)C1 (stereo unspecified)	?	12µM*	34	15µM*	-18%
CC(C)CC(COCc1ccc(Cl)cc1)N1CCN(C(=O)c2ccc(Cl)cc2Cl)CCC1=O (stereo unspecified)	?	?	0	23µM*	?
COc1ccccc1NC(=O)CCC(=O)Nc1cc(OC)c(NC(=O)c2cccs2)cc1OC	11%	?	6	-25%	14%
